According to PubChem BioAssay (NCATS):
“And” between values parts separate entries of the source, which are not always exact repeats. Identical values can stand only once. Unmarked numbers belong to inactive results. Records with an inconclusive call do not appear. A call without a number means that no potency is given here. The source made the active and inactive calls. The call rests on the fitted dose curve; in most records, active means well fitted curve in the direction sought with a large enough effect; inconclusive means small, poorly fitted or top-dose-only effect, or another doubt; inactive means no such curve, though single readings can be large; an effect the other way counts as inactive or inconclusive.

Key:
[1] = Cellular Toxicity (caspase-3) Jurkat (AID 655); conditions: Jurkat caspase-3 activation, luminescence; caspase-3 activation: at 92.2 µM (top of the series), DMSO = 0%, tamoxifen = 100%;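 further: cells exposed to compound for 16 h at 37 °C before reading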; further: potency means the concentration at half of the fitted maximal effect
In short: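 5000 Jurkat cells/well; compound 16 hr, 37 °C; Caspase-Glo 3/7 added, 20 min RT; luminescence read. Norm: DMSO = 0%, tamoxifen 100 uM = 100%. AC50, Hill model.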

[2] = Cellular Toxicity (caspase-3) HUV-EC-C (AID 656)
In short: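 qHTS; HUV-EC-C, 1000 cells/well; 5 hr settle, 16 hr cmpd, 37°C; Caspase-Glo 3/7, 20 min RT; luminescence. Norm: DMSO = 0%, tamoxifen 100 uM = 100%. Hill-fit AC50.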

[3] = Cellular Toxicity (caspase-3) SHSY5Y (AID 657);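 further: cells exposed to compound for 16 hours at 37 °C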
In short: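 qHTS, SH-SY5Y, 1500 cells/well, 5 h pre-incubation 37 °C; compound 16 h 37 °C; Caspase-Glo 3/7 1 h RT; luminescence. Norm.: DMSO = 0, 10 uM staurosporine = 100%. Hill fit → AC50.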

[4] = Cellular Toxicity (caspase-3) Mesangial (AID 660);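 further: combined caspase 3 and 7 activity read by Caspase-Glo luminescence; cells exposed to compound for 16 h before the caspase read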
In short: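 Seed cells derived from normal human renal glomeruli, incubate 5 h, add compounds across concentrations and incubate 16 h at 37 °C. Caspase 3/7 activation is then quantified by luciferase light, with AC50 derived by Hill modeling.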

[5] = Cellular Toxicity (caspase-3) Hek293 (AID 664);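 further: cells exposed to compound for 16 h at 37 °C before readout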
In short: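 qHTS, HEK293 (human embryonic kidney), 16 h cpd exposure in complete medium. Caspase-3/7 activation = luminescence increase; normalized to DMSO/100 uM tamoxifen; Hill-fit AC50.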

[6] = Cellular Toxicity (caspase-3) N2a (AID 665);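 further: compound exposure lasted 16 h at 37 °C before readout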
In short: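 Caspase-3/7 activation, measured as increased luminescence from aminoluciferin release, is quantified in mouse N2a cells exposed to compounds for 16 h. Values are normalized to DMSO and 10 uM staurosporine, with AC50 derived by Hill modelling.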

[7] = Cellular Toxicity (caspase-3) NIH 3T3 (AID 666);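 further: caspase signal read after 16 h compound exposure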
In short: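 Cells were plated at 1000 per well and incubated 5 hr at 37°C, then compound was added for 16 hr. Caspase-Glo 3/7 reagent followed for 20 min at room temperature before luminescence was read.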

[8] = Cellular Toxicity (caspase-3) BJ (AID 658)
In short: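 qHTS, BJ fibroblasts, 1000 cells/well; 5 hr preincubation, 16 hr compound, 37 °C; Caspase-Glo 3/7 reagent, 1 hr RT; luminescence. DMSO = 0%, 10 uM staurosporine = 100%. Hill-equation AC50.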

[9] = Cellular Toxicity (caspase-3) MRC-5 (AID 659)
In short: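 MRC-5 fibroblasts, 1500/well; 16 h cpd, 37 °C; Caspase-Glo 3/7, 1 h RT; lumi read. Norm: DMSO = 0%, 10 uM staurosporine = 100%. Hill-fit AC50 from qHTS conc-response.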

[10] = Cellular Toxicity (caspase-3) SK-N-SH (AID 661)
In short: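 Cells were seeded and incubated 5 hr at 37 °C, dosed with compound over a concentration range for 16 hr, then given Caspase-Glo 3/7 reagent for 1 hr at room temperature before luminescence reading.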

**Q.** Which results are given for `O=CCCCC=O`?
**A.** Potency [1]: 6.31 µM (active); outcome [2]: inactive; outcome [3]: inactive; outcome [4]: inactive; outcome [5]: inactive; outcome [6]: inactive; outcome [7]: inactive

**Q.** Which results are given for `CCOc1ccc2c(c1)C(C)=CC(C)(C)N2`?
**A.** caspase-3 activation [1]: 15.7%; outcome [2]: inactive; outcome [3]: inactive; outcome [8]: inactive; outcome [9]: inactive; outcome [4]: inactive; outcome [10]: inactive; outcome [5]: inactive; outcome [6]: inactive; outcome [7]: inactive

**Q.** Which caspase-3 activation [1] does the source give for `CCCCCCCC(=O)O` here?
**A.** -0.427% and 1.06%

**Q.** What about the outcome [2] of the same compound?
**A.** inactive

**Q.** And the outcome [3]?
**A.** inactive

**Q.** And the outcome [8]?
**A.** inactive

**Q.** And the outcome [9]?
**A.** inactive

**Q.** And the outcome [4]?
**A.** inactive

**Q.** And the outcome [10]?
**A.** inactive

**Q.** What about the outcome [5] of the same compound?
**A.** inactive

**Q.** And the outcome [6]?
**A.** inactive

**Q.** And the outcome [7]?
**A.** inactive

**Q.** With `IC(I)I` as the compound, how does the caspase-3 activation [1] read?
**A.** -0.0373%

**Q.** And the outcome [2]?
**A.** inactive

**Q.** What about the outcome [3] of the same compound?
**A.** inactive

**Q.** What about the outcome [8] of the same compound?
**A.** inactive

**Q.** What about the outcome [9] of the same compound?
**A.** inactive

**Q.** And the outcome [4]?
**A.** inactive

**Q.** What about the outcome [10] of the same compound?
**A.** inactive

**Q.** What about the outcome [5] of the same compound?
**A.** inactive

**Q.** What about the outcome [6] of the same compound?
**A.** inactive

**Q.** What about the outcome [7] of the same compound?
**A.** inactive

**Q.** With `O=C(O)CCC(=O)C(=O)O` as the compound, how does the caspase-3 activation [1] read?
**A.** 0.778%

**Q.** And the outcome [2]?
**A.** inactive

**Q.** And the outcome [3]?
**A.** inactive

**Q.** And the outcome [8]?
**A.** inactive

**Q.** What about the outcome [9] of the same compound?
**A.** inactive

**Q.** And the outcome [4]?
**A.** inactive

**Q.** What about the outcome [10] of the same compound?
**A.** inactive

**Q.** And the outcome [5]?
**A.** inactive

**Q.** And the outcome [6]?
**A.** inactive

**Q.** And the outcome [7]?
**A.** inactive

**Q.** Which caspase-3 activation [1] does the source give for `CCCCCCCC/C=C\CCCCCCCC(=O)O` here?
**A.** 1.62%

**Q.** And the outcome [2]?
**A.** inactive

**Q.** What about the outcome [3] of the same compound?
**A.** inactive

**Q.** And the outcome [8]?
**A.** inactive

**Q.** What about the outcome [9] of the same compound?
**A.** inactive

**Q.** And the outcome [4]?
**A.** inactive

**Q.** And the outcome [10]?
**A.** inactive

**Q.** And the outcome [5]?
**A.** inactive

**Q.** And the outcome [6]?
**A.** inactive

**Q.** And the outcome [7]?
**A.** inactive

**Q.** Which caspase-3 activation [1] does the source give for `Cc1ccccc1` here?
**A.** -1.43% and -0.873%

**Q.** And the outcome [2]?
**A.** inactive

**Q.** What about the outcome [3] of the same compound?
**A.** inactive

**Q.** And the outcome [8]?
**A.** inactive

**Q.** And the outcome [9]?
**A.** inactive

**Q.** What about the outcome [4] of the same compound?
**A.** inactive

**Q.** What about the outcome [10] of the same compound?
**A.** inactive

**Q.** What about the outcome [5] of the same compound?
**A.** inactive

**Q.** What about the outcome [6] of the same compound?
**A.** inactive

**Q.** And the outcome [7]?
**A.** inactive

**Q.** Which caspase-3 activation [1] does the source give for `CCCCC/C=C\C/C=C\CCCCCCCC(=O)O` here?
**A.** 2.62%

**Q.** What about the outcome [2] of the same compound?
**A.** inactive

**Q.** And the outcome [3]?
**A.** inactive

**Q.** What about the outcome [8] of the same compound?
**A.** inactive

**Q.** And the outcome [9]?
**A.** inactive

**Q.** And the outcome [4]?
**A.** inactive

**Q.** And the outcome [10]?
**A.** inactive

**Q.** What about the outcome [5] of the same compound?
**A.** inactive

**Q.** What about the outcome [6] of the same compound?
**A.** inactive

**Q.** What about the outcome [7] of the same compound?
**A.** inactive

**Q.** With `CC1=C2[C@@H]([C@H](C)CC[C@H]2/C=C(\C)C(=O)O)[C@H](O)C1` as the compound, how does the caspase-3 activation [1] read?
**A.** 0.468%

**Q.** What about the outcome [2] of the same compound?
**A.** inactive

**Q.** What about the outcome [3] of the same compound?
**A.** inactive

**Q.** And the outcome [8]?
**A.** inactive

**Q.** And the outcome [9]?
**A.** inactive

**Q.** And the outcome [4]?
**A.** inactive

**Q.** And the outcome [10]?
**A.** inactive

**Q.** What about the outcome [5] of the same compound?
**A.** inactive

**Q.** And the outcome [6]?
**A.** inactive

**Q.** What about the outcome [7] of the same compound?
**A.** inactive

**Q.** Which caspase-3 activation [1] does the source give for `O=S(=O)(O)O` here?
**A.** 4.57% and 0.977%

**Q.** What about the outcome [2] of the same compound?
**A.** inactive

**Q.** And the outcome [3]?
**A.** inactive

**Q.** What about the outcome [8] of the same compound?
**A.** inactive

**Q.** And the outcome [9]?
**A.** inactive

**Q.** And the outcome [4]?
**A.** inactive

**Q.** What about the outcome [10] of the same compound?
**A.** inactive

**Q.** What about the outcome [5] of the same compound?
**A.** inactive

**Q.** What about the outcome [6] of the same compound?
**A.** inactive

**Q.** And the outcome [7]?
**A.** inactive

**Q.** Which results are given for `CC(C)(C)NC(=O)[C@@H]1C[C@@H]2CCCC[C@@H]2CN1C[C@@H](O)[C@H](Cc1ccccc1)NC(=O)[C@H](CC(N)=O)NC(=O)c1ccc2ccccc2n1`?
**A.** caspase-3 activation [1]: 116% (active); outcome [4]: inactive; outcome [6]: inactive; outcome [7]: inactive

**Q.** Which results are given for `CC(O)CO` (centres undefined)?
**A.** caspase-3 activation [1]: 1.29% and 0.367%; outcome [2]: inactive; outcome [3]: inactive; outcome [8]: inactive; outcome [9]: inactive; outcome [4]: inactive; outcome [10]: inactive; outcome [5]: inactive; outcome [6]: inactive; outcome [7]: inactive

**Q.** For `CC(C)=O`, which caspase-3 activation [1] is on record?
**A.** -1.17%

**Q.** What about the outcome [2] of the same compound?
**A.** inactive

**Q.** What about the outcome [3] of the same compound?
**A.** inactive

**Q.** What about the outcome [8] of the same compound?
**A.** inactive

**Q.** What about the outcome [9] of the same compound?
**A.** inactive

**Q.** What about the outcome [4] of the same compound?
**A.** inactive

**Q.** And the outcome [10]?
**A.** inactive

**Q.** What about the outcome [5] of the same compound?
**A.** inactive

**Q.** And the outcome [6]?
**A.** inactive

**Q.** And the outcome [7]?
**A.** inactive

**Q.** What does the source list for `CC1=C(/C=C/C(C)=C/C=C/C(C)=C/CO)C(C)(C)CCC1`?
**A.** outcome [2]: inactive; outcome [3]: inactive; outcome [8]: inactive; outcome [9]: inactive; outcome [4]: inactive; outcome [10]: inactive; outcome [6]: inactive; outcome [7]: inactive

**Q.** What does the source list for `Nc1ccn([C@H]2CS[C@@H](CO)O2)c(=O)n1`?
**A.** caspase-3 activation [1]: -0.771%; outcome [2]: inactive; outcome [3]: inactive; outcome [8]: inactive; outcome [9]: inactive; outcome [4]: inactive; outcome [10]: inactive; outcome [5]: inactive; outcome [6]: inactive; outcome [7]: inactive

**Q.** With `CCOC(C)=O` as the compound, how does the caspase-3 activation [1] read?
**A.** -0.547%

**Q.** What about the outcome [2] of the same compound?
**A.** inactive

**Q.** What about the outcome [3] of the same compound?
**A.** inactive

**Q.** What about the outcome [8] of the same compound?
**A.** inactive

**Q.** And the outcome [9]?
**A.** inactive

**Q.** What about the outcome [4] of the same compound?
**A.** inactive

**Q.** What about the outcome [10] of the same compound?
**A.** inactive

**Q.** What about the outcome [5] of the same compound?
**A.** inactive

**Q.** What about the outcome [6] of the same compound?
**A.** inactive

**Q.** What about the outcome [7] of the same compound?
**A.** inactive
